The results in this text go back to the supplement of paper PMC6555819.

The test system of this experiment is RXRa DBDmut IVT, anti-RXR (DBD mutation: RXRa K156A/R161A, NR concentration 90 nM). The experiment in a line: PBM binding z-score (relative to random genomic background probes); higher = stronger binding; sequences stand for … in GC…GCGATTGACAGCGTAGAATGAAGG
In short, it runs like this:
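Regression normalization was applied to scanned fluorescence from custom Agilent 4×180K protein-binding microarrays. Before scanning, arrays were incubated 1 h with ligand-free nuclear receptor dimers, and binding was detected with antibodies against each partner (one per run). Binding z-scores use the random background probes as reference.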
Take GCTCGGAGGACAAGGTCAGTGCTTTGTCCGTAGA: the PBM binding z-score stood at 0.477.

Take CCGTGTAGGTTATGGGGCATTCAGGCAACGGTGA: the PBM binding z-score is -0.509.

With ATCTCTAGGTAAACGTTCAGTGAATCCCGAGGAT, the PBM binding z-score is -0.148.

GGAACGAGGGCATAGTTGATAGCATCTGTCGACG: the PBM binding z-score was determined as 2.25.

For CCTACTGGTCCATTCAGAGGTCATTGATCATATG, the PBM binding z-score came out at 1.73.

In turn, TCTGGTTGGTCACGGAGGTCACACACGACGGGTA showed a PBM binding z-score of 0.702.

On to CGCACTAGGTCAGAACAGGACAGTGAAGGATGAT, for which the PBM binding z-score was found to be 0.675.

TCTTGTAGATCAGTAGAGGTTAAGAAAGTGCGCT showed a PBM binding z-score of 0.802.

CAGCCTAGGTCAGGGCTAGTATAGGAGGAACGTT registered a PBM binding z-score of -0.422.

Turning to CAAACTAGGTCACAGAGCTCAAAGTCCGTGCGTA, the PBM binding z-score was determined as 1.38.

Consider CGAACTAGGTCATCCAGGACAGTTAATACATTGA, for which the PBM binding z-score was found to be 2.41.

On to CTCGAAAGGTCGGTTTAGGTGAGTATACGGATAA, for which the PBM binding z-score is 1.26.

The sequence CGTCCAAGGTCAATGCTAGGTCATTGAAAGCATT returned a PBM binding z-score of 3.83.

CCGACTGGGGCAGAAAGGTTCCCATACCATCCGG had a PBM binding z-score of -1.16.

On to CCTACTGGGCCAAAAGGGTCATTGATGCCGATAA, for which the PBM binding z-score stood at 0.103.

The sequence TCGAGTAGGTTAGGGGCACTCAGAATGGCGTCGA displayed a PBM binding z-score of 0.247.

For the sequence TCTGCTAGGCCAGTTGGTCAGCTAACGAGCTGCC, the PBM binding z-score was -0.198.

With ATCTCTAGGTTAGACTCAGTTCAGTGAAGAACGC, the PBM binding z-score is 1.

GCTTGTAGATCAAGGTTAAGAATGACTAAGCTAA returned a PBM binding z-score of 0.0922.

The sequence CGTCATAGTTCAACTAAGGTAACGTAAAGCACGC displayed a PBM binding z-score of 2.38.

In turn, AGCCAAAGTTCATCTAGGTAACGTAAGATATGCT gave a PBM binding z-score of 4.5.

TCTTGTAGAACAACAGGAGGTTAAGAAAGATCGA: the PBM binding z-score worked out at 0.511.

The sequence TCTTGTAGATCAGCAGGGTAAGAAAGCTGGCCAA came in with a PBM binding z-score of 0.581.

Regarding ACAGACAGGTGAGTGCAGGTAACTCAGCTGGACG, the PBM binding z-score is 0.222.

Regarding GCTAGCAGGCCATTTGGGTCCCTCAATGACGGGC, the PBM binding z-score was -0.721.

TCGAGTAGGTTACCAATGGGGCATCCAGCTTTCT had a PBM binding z-score of -0.00896.

The sequence TCATATAGGTAAAGGTGAAATTCGAACGATATGA gave a PBM binding z-score of 0.746.

Regarding GCATATAGGTAATACAAGGTGAAAGTACGATTGT, the PBM binding z-score is 0.0522.

In turn, TCTTGTAGATCAGCAGGTCAAGAAAGCTGGCCAA came in with a PBM binding z-score of 0.289.

CCTTACGGGTCACTGACAGGTTATAGCATTTGGA gave a PBM binding z-score of 1.95.

As for ATCTCTAGGTAACAAGTTCAATGAAAGAGAGGAC, the PBM binding z-score came out at 2.15.

In turn, CGTCCAAGGTCAGCAGGTCAATGAAAGCGACGTG registered a PBM binding z-score of 2.62.

CCTTACGGGTCAAGGTTATGGCACGGGTGGTACG yielded a PBM binding z-score of 1.1.

As for ACGATTAGTTGAGACGAGGGCAACCGATAGGTTG, the PBM binding z-score is -0.112.

Sequence CCGACTGTGGCAGAAAGGTTACCATACCATCCGG returned a PBM binding z-score of -0.111.

The sequence TCTATTAGTTGATGAGGGCAACCGAAACAGCGGA came in with a PBM binding z-score of 1.31.

As for CCTACTGGGCCAAGGTCATTAATCAGTCAAAGCA, the PBM binding z-score is 1.47.

As for CGAACTAGGTCATTGACAGGACAGTGATTAGTAA, the PBM binding z-score was 2.49.

For TCAGACAGGTGAAGGTAGCTCAGGTACGCAGTCG, the PBM binding z-score came out at 1.13.

AGTCAAAGTTCAGGACGAGGTGACGTAAAGCACG: the PBM binding z-score was found to be 3.18.
